{
  "source": "PubChem BioAssay (NCATS)",
  "note": "Records with an inconclusive call do not appear. Values without a mark were called inactive. The call rests on the fitted dose curve; in most records, active means well fitted inhibition curve with a large enough effect; inconclusive means small, poorly fitted or top-dose-only effect; inactive means no such curve, though single readings can be large or run the other way.",
  "data": [
    {"biological_target": "Retinaldehyde dehydrogenase 3 (Homo sapiens) (UniProt P47895)", "experiment": "qHTS for Inhibitors of the Aldehyde Dehydrogenase Family (ALDH1A3) Primary screen (AID 2061315);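 further: plate controls were DMSO vehicle for no effect and reference inhibitor for full effect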", "conditions": "ALDH inhibition qHTS; series mostly up to 56 µM; activity change, negative = inhibition: at the top concentration", "values": [
      {"smiles": "CC(=O)C=C=C1C(C)(C)CC(O)CC1(C)O[C@@H]1O[C@H](CO[C@H]2OC[C@](O)(CO)[C@H]2O)[C@@H](O)[C@H](O)[C@H]1O", "note": "(stereo not given in full)", "activity change, negative = inhibition": "-16% [at 28 µM]"},
      {"smiles": "CC1(C)CC2C3=CCC4C5(C)CCC(OC6OC(C(=O)O)C(O)C(O)C6OC6OC(CO)C(O)C(O)C6OC6OC(CO)C(O)C(O)C6O)C(C)(CO)C5CCC4(C)C3(C)CCC2(C)C(OC2OCC(O)C(OC3OC(CO)C(O)C(O)C3O)C2O)C1O", "note": "(stereo not given)", "activity change, negative = inhibition": "-21.1% [at 11.2 µM]"},
      {"smiles": "COc1ccc(/C=C/C(=O)O[C@@H]2[C@@H](O[C@@H]3O[C@H](CO)[C@@H](O)[C@H](O)[C@H]3O)[C@@H](O)[C@H](O[C@H]3C4C=CO[C@@H](O[C@@H]5O[C@H](CO)[C@@H](O)[C@H](O)[C@H]5O)C4[C@@]4(CO)O[C@@H]34)O[C@H]2C)cc1", "note": "(stereo not given in full)", "activity change, negative = inhibition": "-7.15% [at 16.9 µM]"},
      {"smiles": "CCC(C)C(=O)OC1CC(O)C23C4OCC5(C(O)CC2C1(C)C(O)O4)C3C(=O)C(O)C1(C)C(O)(c2ccoc2)CC2OC251", "note": "(stereo not given)", "activity change, negative = inhibition": "14.4% [at 16.9 µM]"},
      {"smiles": "O=C(O[C@@H]1O[C@H](CO)[C@@H](O)[C@H](O)[C@H]1O)c1ccccc1", "activity change, negative = inhibition": "18.4%"},
      {"smiles": "CC1(C)CCCC2(C)c3c4c(c(=O)oc(=O)c3=CCC12)=CCC1C(C)(C)CCCC41C", "note": "(stereo not given)", "activity change, negative = inhibition": "-0.825% [at 28 µM]"},
      {"smiles": "C=CCc1ccc(O[C@@H]2O[C@H](CO)[C@@H](O)[C@H](O)[C@H]2O)c(O[C@@H]2O[C@H](CO)[C@@H](O)[C@H](O)[C@H]2O)c1", "activity change, negative = inhibition": "-12.4% [at 28 µM]"},
      {"smiles": "O=C(O)Cc1cn(C2OCC(O)C(O)C2O[C@@H]2O[C@H](CO)[C@@H](O)[C@H](O)[C@H]2O)c2ccccc12", "note": "(stereo not given in full)", "activity change, negative = inhibition": "10.3% [at 28 µM]"},
      {"smiles": "CC[C@H]1OC(=O)[C@H](C)[C@@H](OC2C[C@@](C)(OC)[C@@H](O)[C@H](C)O2)[C@H](C)[C@@H](OC2O[C@H](C)C[C@H](NC)[C@H]2O)[C@](C)(O)C[C@@H](C)CN(C)[C@H](C)[C@@H](O)[C@]1(C)O", "note": "(stereo not given in full)", "activity change, negative = inhibition": "-4.89%"},
      {"smiles": "COc1c(C)c(OCC(O)C(C)(C)O)cc2c1CNC2=O", "note": "(stereo not given)", "activity change, negative = inhibition": "6.62%"},
      {"smiles": "CC1=C2C(=O)C=C(CO[C@@H]3O[C@H](CO)[C@@H](O)[C@H](O)[C@H]3O)[C@@H]2[C@H]2OC(=O)[C@H](C)[C@@H]2CC1", "activity change, negative = inhibition": "-3.36% [at 28 µM]"},
      {"smiles": "CC1CCC2C(C)(C)C(O)CCC2(C)C12Cc1c(O)cc3c(c1O2)CN(C(CCC(N)=O)C(=O)O)C3=O", "note": "(stereo not given)", "activity change, negative = inhibition": "-13.3% [at 28 µM]"},
      {"smiles": "C/C=C(/COC(=O)/C(C)=C/C)C(=O)OC(CC)c1ccc(OC)c(OC)c1", "note": "(stereo not given)", "activity change, negative = inhibition": "-5.2%"},
      {"smiles": "CC12CCC3C(C)(C)C(O)CCC3(C)C1Cc1c(oc(C(=O)O)cc1=O)O2", "note": "(stereo not given)", "activity change, negative = inhibition": "-9.86%"},
      {"smiles": "Cc1ccc(-c2ncccn2)c(C(=O)N2C[C@H](COc3ccc(F)cn3)CC[C@H]2C)c1", "activity change, negative = inhibition": "7.23%"}
    ]}
  ]
}
